Laboratory results as given in PubChem BioAssay (NCATS).
Values joined by “and” are separate entries in the source; they are usually repeats but may differ in a detail not shown here. Identical values can stand only once. Results filed as inconclusive are left out. Active and inactive are the calls of the source. Unless noted, the call rests on the fitted dose curve; in most records, active means well fitted curve in the direction sought with a large enough effect; inconclusive means small, poorly fitted or top-dose-only effect, or another doubt; inactive means no such curve, though single readings can be large; an effect the other way counts as inactive or inconclusive.

Assays:
[1] = Cell Viability - Hek293 (AID 427;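 active means compounds whose dose-response curve shows a full or clear partial loss of cell viability, called from curve shape rather than a numeric limit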;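 further: potency means the concentration at half of the fitted maximal effect; cells exposed to compound for 40 hours at 37 °C before reading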); conditions: qHTS
Summary of the method: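 HEK293 cells in complete medium were exposed to compound for 40 hr at 37 °C, then cellular ATP was read by CellTiter-Glo luminescence. Data were normalized to DMSO (basal) and 100 uM tamoxifen (100% inhibition), and AC50 came from Hill fits.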

[2] = Cell Viability - SK-N-SH (AID 435; calls by dose curve;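 further: potency means the concentration at half of the fitted maximal effect; compound exposure lasted 40 h at 37 °C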); conditions: SK-N-SH neuroblastoma cell viability qHTS
Summary of the method: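 SK-N-SH neuroblastoma cells (1500/well) treated 40 h at 37 °C in complete medium; viability read as cellular ATP by CellTiter-Glo luminescence. Normalized to DMSO and 100 uM tamoxifen; AC50 from Hill fits of qHTS concentration-response.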

[3] = Cell Viability - Renal Proximal Tubule (AID 545); conditions: renal proximal tubule cells viability, primary cells of rat origin; activity change, negative = cytotoxicity: at 91.7 µM (top of the series);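 further: 0% = DMSO only and -100% = 100 µM tamoxifen; nearly all actives have a fitted effect of over 40% in size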
Summary of the method: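 Rat renal proximal tubule primary cells, 1000/well, exposed to compounds for 40 hr at 37 °C in complete medium; cellular ATP read by CellTiter-Glo luminescence. AC50 from concentration-response fitted with standard Hill equation.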

[4] = MultiTox-Fluor Cytotoxicity Assay - LYMP1-001 - Live Cells (AID 947); conditions: LYMP1-001 lymphoblastoid cells, live-cell protease fluorescence viability; series mostly up to 92.2 µM;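 further: 0% = DMSO only and full inhibition = tetraoctylammonium bromide control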
[5] = MultiTox-Fluor Cytotoxicity Assay - LYMP1-002 - Dead Cells (AID 960); conditions: LYMP1-002 lymphoblastoid cells, dead-cell protease fluorescence; series mostly up to 46.1 µM; further: nearly all actives have a fitted effect of over 60% in size
Summary of the method: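 LYMP1-002 cells 2500/well; 5 hr 37 C pre-incubation; compound 16 hr 37 C; MultiTox-Fluor reagent 60 min RT; dead-cell fluor Ex/Em 485/520. Norm. to DMSO (0%) vs 15 uM tetraoctylammonium bromide (100%); Hill AC50.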

[6] = Cell Viability - LYMP2-009 (AID 968); conditions: LYMP2-009 lymphoblastoid cell viability; series mostly up to 92.2 µM;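 further: 0% = DMSO alone and the full-kill end = tetraoctylammonium bromide at 92 µM; nearly all actives have a fitted effect of over 55% in size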
[7] = Cell Viability - LYMP2-019 (AID 973); conditions: LYMP2-019 lymphoblastoid cell line viability; series mostly up to 92.2 µM;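 further: 0% = DMSO alone and full effect = 92 µM tetraoctylammonium bromide; nearly all actives have a fitted effect of over 55% in size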
Summary of the method: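 Luminescent ATP read-out (CellTiter-Glo, 30 min room temperature) served as the viability measure after 24 hr treatment of lymphoblastoid cells at 37 C. Concentration-response data were fitted to the Hill equation for AC50.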

[8] = Cell Viability - LYMP2-006 (AID 978); conditions: LYMP2-006 lymphoblastoid cell viability, qHTS; series mostly up to 92.2 µM; further: on the % scale 0 is the no-effect control and ±100 the full control effect; nearly all actives have a fitted effect of over 60% in size
Summary of the method: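 Human lymphoblastoid cells (LYMP2-006), 2500/well in complete medium, were treated with compound for 24 hr at 37 C. Cellular ATP was read by CellTiter-Glo luminescence after 30 min, and AC50 values came from Hill-equation fits of concentration-response data.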

[9] = target: Glucocorticoid receptor (Homo sapiens) (UniProt P04150); assay: qHTS assay for small molecule agonists of glucocorticoid receptor signaling (AID 588532; active means well fitted curve in the direction sought with a large enough effect in the signal ratio, with a control signal flat; the % refers to the signal ratio;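 further: 100% = dexamethasone at 0.1 µM and 0% = DMSO only wells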); conditions: HeLa MMTV-bla, beta-lactamase ratio, agonist, 18 h; stronger effect = higher value; percent of dexamethasone control, DMSO zero
Chain of Glucocorticoid receptor (Homo sapiens) (P04150 whole entry, looked up): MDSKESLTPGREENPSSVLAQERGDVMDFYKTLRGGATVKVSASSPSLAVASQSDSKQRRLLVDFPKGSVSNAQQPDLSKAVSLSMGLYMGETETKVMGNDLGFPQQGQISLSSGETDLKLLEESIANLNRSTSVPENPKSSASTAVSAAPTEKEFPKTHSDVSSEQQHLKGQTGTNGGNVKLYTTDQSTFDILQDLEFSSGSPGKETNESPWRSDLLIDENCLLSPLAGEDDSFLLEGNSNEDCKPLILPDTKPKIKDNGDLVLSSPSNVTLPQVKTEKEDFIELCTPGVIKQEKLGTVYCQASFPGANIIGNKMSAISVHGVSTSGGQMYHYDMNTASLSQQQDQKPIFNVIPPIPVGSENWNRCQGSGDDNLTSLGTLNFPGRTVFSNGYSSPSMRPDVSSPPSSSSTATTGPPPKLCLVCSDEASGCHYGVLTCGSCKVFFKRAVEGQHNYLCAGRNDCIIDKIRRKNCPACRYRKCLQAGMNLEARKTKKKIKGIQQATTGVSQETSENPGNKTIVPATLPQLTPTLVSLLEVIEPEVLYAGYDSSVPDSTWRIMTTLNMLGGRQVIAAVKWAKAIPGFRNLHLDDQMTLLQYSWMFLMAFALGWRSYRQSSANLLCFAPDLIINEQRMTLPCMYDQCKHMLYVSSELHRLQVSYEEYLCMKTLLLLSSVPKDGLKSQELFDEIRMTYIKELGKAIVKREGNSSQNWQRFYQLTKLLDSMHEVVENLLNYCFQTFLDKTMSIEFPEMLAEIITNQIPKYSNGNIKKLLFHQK
Summary of the method: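 MMTV-bla HeLa, beta-lactamase reporter; medium with 1% charcoal/dextran-stripped FBS; cpds up to 92 uM, 18 h, 37 C; CCF4 readout 460/530 nm; Hill fit → EC50, efficacy vs 0.1 uM dexamethasone = 100%.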

[10] = qHTS assay for small molecule agonists of retinoid X receptor alpha signaling (AID 588544); conditions: HEK293T RXRa-UAS-bla, beta-lactamase reporter, 18 h; 530 nm emission
[11] = target: Thyroid hormone receptor beta (Homo sapiens) (UniProt P10828); assay: qHTS assay for small molecule agonists of thyroid hormone receptor beta signaling (AID 588545; calls by dose curve;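 further: 0% = DMSO only and 100% = 10 nM T3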); conditions: TR-UAS-bla GripTite HEK 293, beta-lactamase ratio, agonist mode, 18 h; series mostly up to 76.7 µM
Chain of Thyroid hormone receptor beta (Homo sapiens) (P10828 whole entry, looked up): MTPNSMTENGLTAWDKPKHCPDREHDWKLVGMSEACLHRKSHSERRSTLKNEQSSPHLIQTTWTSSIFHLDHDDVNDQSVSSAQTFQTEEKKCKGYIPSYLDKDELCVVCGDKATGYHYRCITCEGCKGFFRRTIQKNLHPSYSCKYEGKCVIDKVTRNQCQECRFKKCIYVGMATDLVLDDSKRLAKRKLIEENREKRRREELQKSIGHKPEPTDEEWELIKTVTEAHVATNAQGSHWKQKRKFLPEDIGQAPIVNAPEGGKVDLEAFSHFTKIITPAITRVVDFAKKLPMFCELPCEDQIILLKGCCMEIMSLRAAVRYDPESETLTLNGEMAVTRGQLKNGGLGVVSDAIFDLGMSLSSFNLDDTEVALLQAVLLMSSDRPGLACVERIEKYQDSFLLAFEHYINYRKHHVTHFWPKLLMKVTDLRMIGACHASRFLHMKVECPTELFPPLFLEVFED
Summary of the method: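 TR-UAS-bla-GripTite HEK 293 cells in medium with 2% charcoal/dextran FBS, 0.1 mM NEAA and 1 mM sodium pyruvate were treated with titrated compounds for 18 hrs at 37 C. Beta-lactamase reporter was read with CCF4 dye (ex 405, em 460/530 nm); EC50 from Hill fits.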

[12] = target: Thyroid hormone receptor beta (Homo sapiens) (UniProt P10828); assay: qHTS assay for small molecule antagonists of thyroid hormone receptor beta signaling (AID 588547; active means well fitted inhibition curve with a large enough effect in the signal ratio, with a control signal flat, not every such curve was filed as active; the % refers to the signal ratio;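 further: cells stimulated with 0.4 nM T3 agonist during compound exposure; on the % scale 0 is the no-effect control and ±100 the full control effect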); conditions: TR-UAS-bla HEK293, beta-lactamase ratio, antagonist mode, 18 h
Summary of the method: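 TR-UAS-bla GripTite HEK293 cells in 2% charcoal/dextran FBS medium were preincubated 4 h at 37 C, given compound (0.59 nM to 92 uM) plus 0.4 nM T3 (final) for 18 h, then CCF4 for 2 h at RT; Hill fit gave IC50.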

[13] = target: Voltage-gated inwardly rectifying potassium channel KCNH2 (Homo sapiens) (UniProt Q12809); assay: qHTS Assay for Small Molecule Inhibitors of the Human hERG Channel Activity (AID 588834); conditions: U2OS BacMam hERG, FluxOR thallium flux fluorescence; series mostly up to 92.2 µM;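 further: top concentration of the series differs between compounds; on the % scale 0 is the no-effect control and ±100 the full control effect; lower thallium flux fluorescence means stronger hERG block; nearly all actives have a fitted effect of over 50% in size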
Chain of Voltage-gated inwardly rectifying potassium channel KCNH2 (Homo sapiens) (Q12809 whole entry, looked up): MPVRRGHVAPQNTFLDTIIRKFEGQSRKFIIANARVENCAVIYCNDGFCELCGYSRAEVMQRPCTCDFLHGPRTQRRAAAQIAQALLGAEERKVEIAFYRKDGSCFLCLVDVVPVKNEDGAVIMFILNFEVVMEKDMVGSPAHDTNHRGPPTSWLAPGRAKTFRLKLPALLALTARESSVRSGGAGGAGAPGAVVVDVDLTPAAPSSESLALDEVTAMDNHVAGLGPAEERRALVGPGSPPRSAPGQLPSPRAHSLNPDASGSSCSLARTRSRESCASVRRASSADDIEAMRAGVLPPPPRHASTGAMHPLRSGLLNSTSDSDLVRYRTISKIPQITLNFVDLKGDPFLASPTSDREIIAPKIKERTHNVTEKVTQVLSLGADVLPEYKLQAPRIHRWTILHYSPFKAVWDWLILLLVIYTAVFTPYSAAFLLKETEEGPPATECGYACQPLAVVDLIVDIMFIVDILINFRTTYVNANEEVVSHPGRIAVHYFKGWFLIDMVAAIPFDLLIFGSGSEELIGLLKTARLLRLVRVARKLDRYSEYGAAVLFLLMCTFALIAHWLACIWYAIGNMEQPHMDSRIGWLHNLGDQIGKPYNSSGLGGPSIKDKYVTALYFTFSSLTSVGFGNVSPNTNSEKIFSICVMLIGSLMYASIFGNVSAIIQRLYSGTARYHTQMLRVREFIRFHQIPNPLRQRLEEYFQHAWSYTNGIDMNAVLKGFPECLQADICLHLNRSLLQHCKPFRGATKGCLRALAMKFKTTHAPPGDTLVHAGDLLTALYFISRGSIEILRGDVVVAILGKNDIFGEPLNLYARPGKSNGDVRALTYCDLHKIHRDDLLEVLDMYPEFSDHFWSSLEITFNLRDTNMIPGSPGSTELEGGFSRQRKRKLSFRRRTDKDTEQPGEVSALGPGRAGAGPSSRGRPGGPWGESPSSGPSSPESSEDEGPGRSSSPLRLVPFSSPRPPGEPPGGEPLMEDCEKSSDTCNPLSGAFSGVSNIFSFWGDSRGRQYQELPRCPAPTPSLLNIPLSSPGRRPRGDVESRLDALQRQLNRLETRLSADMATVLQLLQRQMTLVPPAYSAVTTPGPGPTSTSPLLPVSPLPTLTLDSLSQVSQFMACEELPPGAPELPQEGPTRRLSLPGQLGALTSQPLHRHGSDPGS
Summary of the method: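 U2OS cells BacMam-transduced with hERG, 2000 cells/well, compound ~10 min at 37 °C before stimulation buffer. FluxOR thallium flux fluorescence read kinetically on FDSS; decrease indicates block; AC50 from Hill fits.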

[14] = qHTS assay for small molecule disruptors of the mitochondrial membrane potential - 1 hr assay (AID 651754; calls by dose curve; further: nearly all actives have a fitted effect of over 35% in size; further: potency means the concentration at half of the fitted maximal effect); conditions: series mostly up to 92.2 µM
Summary of the method: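 HepG2, 2,000 cells/well, overnight attachment; cpd or DMSO 1 hr, 37C/5% CO2; Mito-MPS dye 30 min, 37C; fluorescence monomer (490/535) and aggregate (540/590).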

[15] = qHTS assay for small molecule disruptors of the mitochondrial membrane potential - 5 hr assay (AID 651755; calls by dose curve; further: nearly all actives have a fitted effect of over 40% in size; further: potency means the concentration at half of the fitted maximal effect); conditions: JC-1-type ratio dye; series mostly up to 92.2 µM
Summary of the method: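 HepG2 cells, attached overnight at 37C, were exposed to compound or DMSO for 5 hr at 37C, 5% CO2. Mito-MPS dye was then added for 30 min, and fluorescence read at 490/535 nm (monomers) and 540/590 nm (aggregates).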

[16] = qHTS assay for small molecule antagonists of the retinoid-related orphan receptor gamma (ROR-gamma) signaling pathway - cell viability counter screen (AID 720652; active means well fitted curve in the direction sought with a large enough effect in the repeat runs; an effect the other way counts as inactive or inconclusive;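 further: compound exposure lasted 16 hr before ATP read; on the % scale 0 is the no-effect control and ±100 the full control effect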); conditions: RORgamma reporter cell line viability counter screen; series mostly up to 92.2 µM
Summary of the method: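 Luminescence from CellTiter-Glo after 30 min at room temperature reported cellular ATP as the cytotoxicity measure. Cells were the CHO reporter line with doxycycline-induced ROR-gamma expression, exposed to compound for 16 hr at 37 C.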

[17] = Cell Viability - LYMP2-005 (AID 967); conditions: LYMP2-005 lymphoblastoid cell viability; series mostly up to 92.2 µM;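 further: plate controls were DMSO only for no effect and 92 µM tetraoctylammonium bromide control for full effect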
Summary of the method: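 Human lymphoblastoid LYMP2-005 cells, 2,500 per well in complete medium, rested 5 h at 37C then compound-treated 24 h at 37C. Intracellular ATP read by CellTiter-Glo luminescence after 30 min at room temperature; AC50 from Hill-equation fits of concentration-response data.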

[18] = Cell Viability - LYMP2-015 (AID 971); conditions: LYMP2-015 lymphoblastoid cell viability; series mostly up to 92.2 µM;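 further: 0% = DMSO only and full effect = 92 µM tetraoctylammonium bromide; nearly all actives have a fitted effect of over 55% in size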
Summary of the method: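 Luminescent ATP read-out (CellTiter-Glo) served as the viability measure after lymphoblastoid cells were exposed to compounds for 24 hours at 37 C. Concentration-response data were fitted with the Hill equation to give AC50.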

[19] = Cell Viability - LYMP2-010 (AID 981); conditions: LYMP2-010 lymphoblastoid cell viability, qHTS; series mostly up to 92.2 µM; further: on the % scale 0 is the no-effect control and ±100 the full control effect; nearly all actives have a fitted effect of over 55% in size
Summary of the method: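 Luminescent ATP signal (CellTiter-Glo) served as the viability read-out. Cells of the human lymphoblastoid line were treated with compound over a concentration range for 24 hours at 37 C, and AC50 values came from Hill-equation modeling.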

[20] = target: Nuclear receptor subfamily 1 group I member 2 (Rattus norvegicus) (UniProt Q9R1A7); assay: qHTS assay for small molecule activators of the rat pregnane X receptor (rPXR) signaling pathway (AID 651751; call rule not given here; further: 0% is about no effect); conditions: rPXR reporter cells, luciferase (One-Glo), 24 h
Chain of Nuclear receptor subfamily 1 group I member 2 (Rattus norvegicus) (Q9R1A7 whole entry, looked up): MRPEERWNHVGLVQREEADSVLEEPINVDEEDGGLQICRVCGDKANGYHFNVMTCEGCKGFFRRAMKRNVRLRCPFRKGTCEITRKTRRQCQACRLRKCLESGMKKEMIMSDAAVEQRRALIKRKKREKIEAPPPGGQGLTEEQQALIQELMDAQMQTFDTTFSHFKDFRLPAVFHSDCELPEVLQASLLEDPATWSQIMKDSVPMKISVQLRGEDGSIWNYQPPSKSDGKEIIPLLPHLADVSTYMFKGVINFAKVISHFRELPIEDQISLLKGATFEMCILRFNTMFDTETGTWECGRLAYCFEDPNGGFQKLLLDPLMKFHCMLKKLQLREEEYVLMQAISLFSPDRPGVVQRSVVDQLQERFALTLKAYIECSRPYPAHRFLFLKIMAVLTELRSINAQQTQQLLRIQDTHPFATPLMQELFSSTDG

Nc1ccccc1O
23.5%: max response [10]
inactive: Potency [1] > 92 µM | Potency [2] > 92 µM | Potency [3] | Potency [4] | Potency [5] | Potency [6] | Potency [7] | Potency [8] | activation [9] 7.62% | Potency [11] | activity change % (negative = inhibition) [12] -12.3% | Potency [13] | Potency [16]
active: Potency [14] 15 µM | Potency [15] 23.7 µM

c1c[nH]cn1
inactive: Potency [1] > 92 µM | Potency [2] > 92 µM | Potency [3] | Potency [5] | Potency [17] | Potency [6] | Potency [18] | Potency [7] | Potency [8] | Potency [19] | activation [9] -7.19% | Potency [11] | activity change % (negative = inhibition) [12] -11.5% | Potency [13] | Potency [14] | Potency [15] | Potency [16] | max response [20] -3.01%
1.75%: max response [10]

Cc1ccc2ccc3cccc4ccc1c2c34
inactive: Potency [1] > 92 µM | Potency [2] > 92 µM | Potency [3] | Potency [4] | Potency [17] | Potency [6] | Potency [18] | Potency [7] | Potency [8] | Potency [19] | activation [9] -3.78% | Potency [11] | activity change % (negative = inhibition) [12] 1.52% | max response [20] 10%
-15.6%: max response [10]

O=[N+]([O-])c1ccc(F)cc1F
inactive: Potency [1] > 92 µM | Potency [2] > 92 µM | Potency [3] | Potency [4] | Potency [5] | Potency [17] | Potency [6] | Potency [18] | Potency [8] | Potency [11] | activity change % (negative = inhibition) [12] 0.277% | Potency [13] | Potency [14] | Potency [15] | Potency [16] | max response [20] 0.993%
0.464%: max response [10]

COc1ccc(C(=O)Nc2ccccc2)cc1[N+](=O)[O-]
active: Potency [14] 33.5 µM | Potency [15] 37.6 µM
inactive: Potency [1] > 92 µM | Potency [2] > 92 µM | Potency [3] | Potency [4] | Potency [17] | Potency [6] | Potency [18] | Potency [7] | Potency [8] | Potency [19] | activation [9] -1.05% | Potency [11] | activity change % (negative = inhibition) [12] 2.48% | Potency [13] | Potency [16]

O=C1OC(=O)c2ccccc21
-8.02%: max response [10]
inactive: Potency [1] > 92 µM | Potency [2] > 92 µM | Potency [3] | Potency [4] | Potency [5] | Potency [17] | Potency [18] | Potency [7] | Potency [8] | Potency [19] | activation [9] 8.87% | activity change % (negative = inhibition) [12] 1.82% | Potency [13] | Potency [14] | Potency [15] | Potency [16]

Brc1cc(Oc2cc(Br)c(Br)c(Br)c2Br)c(Br)c(Br)c1Br
21.6%: max response [10]
inactive: Potency [1] > 92 µM | Potency [2] > 92 µM | Potency [3] | Potency [4] | Potency [5] | Potency [17] | Potency [6] | Potency [18] | Potency [7] | Potency [8] | Potency [19] | activation [9] -9.25% and -1.53% | Potency [11] | activity change % (negative = inhibition) [12] 1.8% and 9.48% | Potency [13] | Potency [14] | Potency [15] | Potency [16] | max response [20] 2.26% and 7.81%
